Assay outcomes: PubChem, National Center for Advancing Translational Sciences (NCATS)
Most compounds without a hit are left out; they make up all but 6.8% or so of the library.
MCF10A rerep: induces DNA re-replication in MCF 10a normal breast cells | Potency, µM (top dose mostly 46.1 µM), for inactives: at the highest dose activity, positive = re-replication, most hits filed as activators | MCF 10A DNA re-replication, Hoechst nuclear intensity, 48 h | AID 624296 | 350,000 compounds, 2.9% hits; also: % of control where 0% means no effect; nearly all actives have a fitted effect of over 50% in size
KB-V1 cytotox: KB-V1 MDR subline cytotoxicity; Potency, µM (highest dose often 46.1 µM), hits mostly cytotoxic; AID 1347076; KB-V1 MDR cells viability, CellTiter-Glo, 72 h; 400,000 compounds, 3.4% hits; also: % is scaled to controls: 0 for no effect and ±100 for the full control effect; nearly all actives have a fitted effect of over 60% in size
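Cytotoxicity toward P-gp-expressing KB-V1 cells was determined as loss of CellTiter-Glo luminescence after 72 h at 37 degrees C. Compounds were tested in quantitative HTS format across a concentration range, with curves fitted to normalized data.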
PTAP TSG101 blk: blocks PTAP/TSG101 interaction to inhibit HIV-1 budding; Fluorescence polarization, FITC-PTAP peptide / Tsg101 binding; Potency, µM (doses to about 115 µM), inactives show at the top dose activity change, negative = inhibition, usual class: inhibitors; 340,000 tested, under 10 active; Q99816; active = well fitted inhibition curve with a large enough effect in the main read-out, with a control signal flat, not every such curve was filed as active; inconclusive = small, poorly fitted or top-dose-only effect, or effect the other way, or a change in a side signal; inactive = no such curve, though single readings can be large or run the other way; also: % of control where 0% means no effect
Target sequence (Q99816 whole entry, looked up): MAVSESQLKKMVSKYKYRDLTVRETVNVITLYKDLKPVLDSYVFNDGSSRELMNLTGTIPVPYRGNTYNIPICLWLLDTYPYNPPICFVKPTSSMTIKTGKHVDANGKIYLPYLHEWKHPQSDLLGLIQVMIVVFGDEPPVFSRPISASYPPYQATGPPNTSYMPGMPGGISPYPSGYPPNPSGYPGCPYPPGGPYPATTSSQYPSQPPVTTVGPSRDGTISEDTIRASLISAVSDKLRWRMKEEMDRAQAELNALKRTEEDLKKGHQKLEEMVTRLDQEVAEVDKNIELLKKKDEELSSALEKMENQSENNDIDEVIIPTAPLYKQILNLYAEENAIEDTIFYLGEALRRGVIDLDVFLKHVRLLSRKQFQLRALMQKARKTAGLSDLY
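Fluorescence anisotropy tracks displacement of a FITC-tagged PTAP peptide (50 nM) from the Tsg101 binding domain (10 uM), following a 20 min room-temperature incubation at pH 7.5.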
PINK1 expr mod: modulators of PINK1 expression; PINK1 immunofluorescence, high-content cytometry, 24 h; Potency, µM (titrated, usually from 76.6 µM), for the others: at the highest dose activation (PINK1 increase), usual class: activators; 410,000 compounds, 0.2% hits; active = well fitted activation curve with a large enough effect; inconclusive = small, poorly fitted or top-dose-only effect; cell line not stated here; also: % of control where 0% means no effect; nearly all actives have a fitted effect of over 65% in size
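PINK1 protein, normally rapidly degraded, was detected by immunofluorescence after 24 hour compound treatment of a stable cell line. Titration data (5 concentrations) came from laser-scanning cytometry, with CCCP-treated wells as controls.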
KB-3-1 cytotox: KB-3-1 parental cell cytotoxicity; KB-3-1 viability, CellTiter-Glo ATP luminescence, 72 h; Potency, µM (titrated, usually from 46.1 µM), most hits filed as cytotoxic; 400,000 compounds, 1.4% hits; AID 1347075; also: % is scaled to controls: 0 for no effect and ±100 for the full control effect; nearly all actives have a fitted effect of over 60% in size
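Multi-concentration cytotoxicity screen in KB-3-1 cells grown in DMEM lacking phenol red with 10% FBS. After 72 h at 37 °C with compound, ATP-dependent luminescence was recorded.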
SW480 rereplic: DNA re-replication induction in SW480 cells; Potency, µM (highest dose often 46.1 µM), inactives show top-dose re-replication activation, most hits filed as activators; 340,000 compounds, 1.8% hits; SW480 DNA re-replication, Hoechst DNA content imaging, 48 h; also: % of control where 0% means no effect; nearly all actives have a fitted effect of over 55% in size
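Quantitative HTS format with DMSO vehicle controls; 48 hr drug incubation at 37 C, then 40 min Hoechst staining and scanning imager measurement at 405 nm excitation.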
An asterisk follows results filed as active; i = inactive; ? = inconclusive; / = not tested or not shown; ! = a repeat was not active; [ ] = remark or other dose. Unless noted, calls follow the shape of the dose curve; as a rule, active = well fitted curve in the direction sought with a large enough effect; inconclusive = small, poorly fitted or top-dose-only effect, or another doubt; inactive = no such curve, though single readings can be large; an effect the other way counts as inactive or inconclusive. Potency is read from the fitted curve at half-maximal effect.

SMILES | MCF10A rerep | KB-V1 cytotox | PTAP TSG101 blk | PINK1 expr mod | KB-3-1 cytotox | SW480 rereplic
Cc1cccc(N(CC(O)CON=C2c3ccccc3-c3ccccc32)S(C)(=O)=O)c1 (stereo not drawn) | 16.4µM* | i | -3.2% | / | i | ?
CSc1ccccc1NC(=O)CN(c1ccccc1Br)S(C)(=O)=O | -0.7% | 14.6µM* | 0.4% | 2.8% | i | 8.8%
CCc1ccc(NC(=O)CC2C(=O)N(c3ccc(Cl)cc3)C(=O)N2Cc2cccs2)cc1 (stereo not drawn) | / | / | / | 3.7% | / | /
CCCCCC(=O)N1CCN(S(=O)(=O)c2ccc3c(c2)OCCO3)CC1 | 12.4% | ? | -4.6% | -0.7% | i | -1.9%
Cc1ccc(OCC(=O)Nc2ccc3nc(SCC(=O)N4CCCC4)sc3c2)cc1C | / | / | / | 1.8% | / | /
CN(C)Cc1ccccc1Sc1cccc2ccccc12 | 13µM* | ? | 0.2% | 22.3% | i | ?
COCC(C)NCc1cc2ccc(OC)cc2nc1N1CCN(c2ccc(F)cc2)CC1 (stereo not drawn) | / | / | / | 3.6% | / | /
CC1(C)Cc2cccc(OCC(=O)Nc3ccccc3C(F)(F)F)c2O1 | ? | i | -1.7% | 2.2% | i | ?
O=C(NCCN1C(=O)S/C(=C\c2ccc(Cl)c(Cl)c2)C1=O)C1COc2ccccc2O1 (stereo not drawn) | 4.8% | i | -1.8% | 1.8% | i | 4.9%
CCCNC(=O)c1ccccc1NC(=O)c1ccccc1N(C)S(=O)(=O)c1ccccc1 | ? | 9.2µM* | -0.6% | 1.0% | ? | ?
O=C1C=CC(=O)N1c1ccccn1 | -23.7% | i | -4.7% | 3.3% | i | 0.0%
CN(CC(O)CON=C1c2ccccc2-c2ccccc21)S(=O)(=O)c1ccc(Br)cc1 (stereo not drawn) | 16.4µM* | 18.4µM* | -1.1% | ? | ? | ?
COc1cccc(NC(=O)Cn2c(=O)n(CCCCC(=O)NCc3ccc4c(c3)OCO4)c(=O)c3ccccc32)c1 | / | ? | / | 6.4% | i | /
CC1CCN(C(=O)CSc2nc3ccccc3s2)CC1 | ? | 14.6µM* | 2.1% | 2.9% | i | 5.2%
CC(=O)N1CCN(c2ccc(Oc3ccc([N+](=O)[O-])c(C(F)(F)F)c3)cc2)CC1 | ? | 5.17µM* | -6.4% | 0.6% | ? | 8.3%
O=C(CSc1nc2c([nH]c3ccccc32)c(=O)n1-c1ccc(F)cc1)N1CCCCCC1 | / | i | / | -3.1% | i | /
CCc1nnc2c(Nc3cccc(F)c3)nc3ccc(C(=O)c4ccccc4)cc3n12 | / | 9.2µM* | / | 4.4% | ? | /
Cc1cccn2c(=O)c3cc(C(=O)NC4CCCCCC4)sc3nc12 | ? | i | -0.9% | 10.2% | i | 19.5%
Cc1ccc(/C=C2/NC(=O)N(Cc3ccc(Br)cc3)C2=O)o1 | 16.4µM* | i | 3.1% | 6.1% | i | ?
O=C(Nc1ccc(-c2cn3ccccc3n2)cc1)c1ccco1 | 2.3% | 10.3µM* | -1.3% | 7.7% | i | 2.4%
O=C(CN1CCC(NC(=O)c2ccccc2)CC1)NCc1ccccc1F | -0.3% | i | -0.7% | 0.3% | i | -3.9%
Cc1cc(C)c(Cn2c3ccccc3c3cnn(CC(=O)NCCc4ccccc4)c(=O)c32)c(C)c1 | / | i | / | 0.0% | i | /
O=C(c1c[nH]c(C(=O)N2CCN(c3ccccc3F)CC2)c1)c1cccc(Cl)c1Cl | 3.66µM* | 20.6µM* | -5.2% | -1.4% | ? | ?
CCCCn1cnc2c(sc3nc4c(cc32)CSC(C)(C)C4)c1=O | 4.6% | 20.6µM* | -1.8% | 10.7% | i | -7.2%
CC(C)c1ccc(NC(=O)c2ccc(NS(C)(=O)=O)cc2)cc1 | 9.2µM* | i | -1.4% | 5.7% | i | 5.4%
SMILES | MCF10A rerep | KB-V1 cytotox | PTAP TSG101 blk | PINK1 expr mod | KB-3-1 cytotox | SW480 rereplic
C/C(=N\NC(=O)c1c(C)nc2ccccn12)c1ccc(C(C)(C)C)cc1 | 18.4µM* | ? | 0.3% | 1.5% | i | ?
Cc1nn(-c2ccccc2)c2c1/C(=N/O)CC(C)(C)C2 | 10.5% | 16.4µM* | -1.9% | 0.7% | i | -8.3%
O=C(Cn1c(=O)oc2cc(S(=O)(=O)NCc3ccccc3)ccc21)Nc1cccc(F)c1 | / | i | / | 1.7% | i | /
COC(=O)c1cc(C(=O)OCC(=O)NNC(=O)c2cccs2)cc([N+](=O)[O-])c1 | -9.9% | i | -2.3% | 2.8% | i | 2.91µM*
O=C(NCCc1ccccc1)c1cccnc1N1CCCCCC1 | 25.9µM* | ? | -4.5% | / | i | 3.1%
CS(=O)(=O)N1N=C(c2ccco2)CC1c1ccccc1 (stereo not drawn) | 3.1% | i | -1.5% | -1.8% | i | -5.2%
Cc1cc(C)cc(Nc2nc3ccccc3c(=O)[nH]2)c1 | ? | ? | -0.3% | -3.9% | i | ?
Cc1ccc(Cl)cc1N1CCN(C(=O)CN2C(=O)COc3ccc(S(=O)(=O)N4CCCCCC4)cc32)CC1 | / | 25.9µM* | / | 0.2% | ? | /
CC1(C)Cc2cccc(OCC(=O)OCC(=O)NCc3ccccc3)c2O1 | -2.5% | ? | / | -1.6% | i | -1.8%
CC(C)(C)C(=O)/C(=C/c1ccncc1)n1cncn1 | ? | ? | -4.2% | -2.9% | 6.51µM* | ?
Cc1cccc(CCNC(=O)c2ccc3c(c2)nc2n3CCCCC2)c1 | / | i | / | 1.0% | i | /
O=C1C(=Cc2ccc(Cl)cc2)CCc2ccccc21 | / | i | / | 3.2% | i | /
Nc1nc(Cl)nc2c1ncn2[C@@H]1O[C@H](CO)[C@@H](O)[C@H]1O | ? | 16.4µM* | -3.3% | -1.1% | ? | 15.9%
CC(C)(C)C(=O)Nc1nc2nc(-c3ccccc3)cc(=O)n2[nH]1 | / | i | / | -0.8% | i | /
COC(=O)C1C(c2ccccc2)C(C(=O)OCc2ccco2)C1c1ccccc1 (stereo not drawn) | ? | 13µM* | -4.3% | -4.0%[38.3 µM] | ? | 9.5%
O=C(CSc1nc2ccc(Nc3nc(N4CCOCC4)nc(N4CCOCC4)n3)cc2s1)Nc1ccccc1Cl | 18.4µM* | ? | -0.6% | 6.1% | ? | ?
Cc1ncc2c(c1CNC(=O)c1cncs1)CCN(C(=O)c1ccc(C(F)(F)F)cc1)C2 | / | / | / | 0.1% | / | /
